In PubChem BioAssay AID720518 (National Center for Advancing Translational Sciences (NCATS), 2013):
Inconclusive results are not listed. Entries that show only a call come without a potency. Active and inactive are the calls of the source. Calls come from the whole dose curve.

Experiment: qHTS for Inhibitors of Cell Surface uPA Generation: Wild-type Protective Antigen (WT-PrAg) Counterscreen for Cherry-picked Compounds
Settings: cells, WT protective antigen toxicity counterscreen; series mostly up to 115 µM

**Q.** Which Potency does the source give for COc1ccccc1CCNC(=O)C(=O)NCC1OCCN1S(=O)(=O)c1ccc(OC)c(OC)c1 (centres undefined) here?
**A.** inactive

**Q.** Which Potency does the source give for CCC1(CC)NC(=O)N(CC(=O)OCC(=O)c2cc(C)c(C)cc2C)C1=O here?
**A.** inactive

**Q.** With NC(=O)c1cc2c3ccccc3ccn2c1-c1ccccc1 as the compound, how does the Potency read?
**A.** inactive

**Q.** For Cc1cccc(N2C(=O)N3[C@H](c4ccc(F)cc4)[C@@H]4C(=O)N(C5CCCCC5)C(=O)[C@@H]4[C@]3(Cc3ccc(Cl)cc3)C2=O)c1, which Potency is on record?
**A.** inactive

**Q.** Which Potency does the source give for CCc1nc(SCC(N)=O)c2c(=O)n(C)c(=O)n(C)c2n1 here?
**A.** inactive

**Q.** With COC(=O)c1cc(CNC(=O)c2ccc(N3CCCC3)c([N+](=O)[O-])c2)ccc1OC as the compound, how does the Potency read?
**A.** inactive

**Q.** For Cc1cc(OC(C)C(=O)NCc2ccccn2)c2c(C)cc(=O)oc2c1 (centres undefined), which Potency is on record?
**A.** inactive

**Q.** Which Potency does the source give for O=C1NC(CCc2ccccc2)C(=O)N1Cc1ccccc1Cl (centres undefined) here?
**A.** inactive

**Q.** For CC(=O)Nc1ccc(NC(=O)CCCCCN2C(=O)c3ccccc3C2=O)cc1, which Potency is on record?
**A.** inactive

**Q.** Which Potency does the source give for Cc1ccc(Cl)cc1NC(=O)c1ccccc1OCC(=O)N1CCOCC1 here?
**A.** inactive

**Q.** For C[C@@H](C(=O)Nc1ccc2ccccc2c1)[C@@H]1C[C@@]1(C)[C@@H](NC(=O)c1cccnc1)c1ccccc1, which Potency is on record?
**A.** inactive

**Q.** Which Potency does the source give for O=C(Nn1cnnc1)c1ccc(Cl)c(Cl)c1 here?
**A.** inactive

**Q.** Which Potency does the source give for CCOC(=O)CN1C(=O)N[C@@H](c2ccco2)C(C(=O)OC)=C1C here?
**A.** inactive

**Q.** Which Potency does the source give for C/C=C/C(=O)Nc1cccc(C2=NOC3(C2)C[C@@H](C(N)=O)N(C(=O)c2cc([N+](=O)[O-])cc([N+](=O)[O-])c2C)C3)c1 (some centres undefined) here?
**A.** inactive

**Q.** With CC(C)OC(=O)c1ccc(N2CCN(c3ccccc3F)CC2)nc1 as the compound, how does the Potency read?
**A.** inactive

**Q.** Which Potency does the source give for Cc1ccnc(N2CCN(C(=O)CSc3nc4ccccc4nc3N3CCC(C)CC3)CC2)c1 here?
**A.** inactive

**Q.** With CC1CCN(C2=C(NS(=O)(=O)c3ccc(Br)cc3)C(=O)c3ccccc3C2=O)CC1 as the compound, how does the Potency read?
**A.** inactive

**Q.** Which Potency does the source give for COc1ccc2c(c1)c1nnc(SCC(=O)Nc3ccccc3F)nc1n2C here?
**A.** inactive

**Q.** With O=C(c1ccccn1)C1CCCN(Cc2cn[nH]c2-c2cc3ccccc3o2)C1 (centres undefined) as the compound, how does the Potency read?
**A.** inactive

**Q.** With COc1ccc(CCNC(=O)Cn2c(=O)n(-c3cc(F)ccc3F)c(=O)c3sccc32)cc1OC as the compound, how does the Potency read?
**A.** inactive

**Q.** With Cc1ccc(S(=O)(=O)NNC(=O)c2ccc(F)cc2)cc1 as the compound, how does the Potency read?
**A.** inactive

**Q.** For CCOC(=O)N1CCN(c2c(NCCCN3CCCCCC3)c(=O)c2=O)CC1, which Potency is on record?
**A.** inactive

**Q.** For COCc1cc(C)nc2sc(C(=O)Nc3nccs3)c(N)c12, which Potency is on record?
**A.** inactive

**Q.** Which Potency does the source give for COc1ccc(C(C(=O)NC2CCCC2)N(C(=O)c2ccoc2C)c2ccc(C)c(C)c2)cc1 (centres undefined) here?
**A.** inactive

**Q.** Which Potency does the source give for COc1cccc(C(=O)NCc2ccc3[nH]c(C)cc3c2)c1 here?
**A.** inactive

**Q.** Which Potency does the source give for CC(C)Cn1cnc2c(N)nc3ccccc3c21 here?
**A.** inactive

**Q.** For O=C(Nn1cnnc1)c1ccc(Cl)cc1, which Potency is on record?
**A.** inactive

**Q.** For C[C@@H](NC(=O)c1nc[nH]c1C(=O)NCc1ccc(CNC(=O)OC(C)(C)C)cc1)c1ccccc1, which Potency is on record?
**A.** inactive

**Q.** Which Potency does the source give for CCCc1nn2c(=O)cc(CSCC(=O)Nc3ccccc3)nc2s1 here?
**A.** inactive

**Q.** With O=C(COc1ccccc1F)NCC(c1ccc(F)cc1)N1CCOCC1 (centres undefined) as the compound, how does the Potency read?
**A.** inactive

**Q.** Which Potency does the source give for COc1cc(CCC(=O)OCC(=O)Nc2ccc(C)cc2Br)cc(OC)c1OC here?
**A.** inactive

**Q.** For Cc1ccc2cccc(OCCCOc3ccccc3CO)c2n1, which Potency is on record?
**A.** inactive

**Q.** With CCCOc1ccc(CC2CCC(=O)NC2=O)cc1 (centres undefined) as the compound, how does the Potency read?
**A.** inactive

**Q.** For Cc1cccn2c(CNCC(C)Oc3cccnc3)c(C(=O)N3CCOCC3)nc12 (centres undefined), which Potency is on record?
**A.** inactive

**Q.** With Cc1ccc(S(=O)(=O)N2CCOCC2)cc1NC(=O)CSc1nc(N)cc(N)n1 as the compound, how does the Potency read?
**A.** inactive

**Q.** With COc1cc(C2/C(=C(\O)c3ccc4c(c3)CC(C)O4)C(=O)C(=O)N2CC2CCCO2)cc(OC)c1OC (centres undefined) as the compound, how does the Potency read?
**A.** inactive

**Q.** Which Potency does the source give for COC(=O)c1ccc(N2CCN(c3ccccc3)CC2)c(NC(=O)C2CC2)c1 here?
**A.** inactive

**Q.** For CCN1CCN(C(c2ccccc2)c2nnnn2Cc2ccc3c(c2)OCO3)CC1 (centres undefined), which Potency is on record?
**A.** inactive

**Q.** With O=C(N/N=C/c1cccnc1)c1ccccc1[N+](=O)[O-] as the compound, how does the Potency read?
**A.** inactive
